The nature of test [1]: P. berghei load reduction in hepatocytes – cell-based, HepG2, luciferase luminescence, HepG2 viability, primary screen (AID 624349; in the data active = parasite load remaining mostly below about 12%, no sharp cut-off; inactive = mostly above about 10%;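 note: 100% = mean of DMSO negative control wells on the same plate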). Conditions: P. berghei liver stage in HepG2, luciferase luminescence, concentration not given here; parasite load remaining: stronger effect = lower value; viability: measured here: HepG2 viability without parasites.
Test [2] can be described thus: signal quenchers or enhancers, Cy5 substrate/SSB – biochemical, NIH Clinical Collection, E. coli SSB, artefact control for HCV NS3 helicase inhibitor project (AID 743268). Conditions: Cy5-oligo bound E. coli SSB, fluorescence interference.
Test [3] has as its system Hepatitis C virus NS3 helicase. Put plainly: blockers of NS3h binding to DNA – biochemical, fluorescence polarization, NIH Clinical Collection, primary screen (AID 743270). Conditions: NS3 helicase binding to Cy5-dT15 DNA, stronger effect = higher value, concentration not given here.
Test [4] deals with Single-stranded DNA-binding protein (Escherichia coli (strain K12)) (UniProt P0AGE0). Briefly: SSB-ssDNA binding inhibitors – biochemical, fluorescence polarization, NIH Clinical Collection, counter-screen for HCV NS3 helicase inhibitor project (AID 743271; in the data active = inhibition above about 28%). Conditions: E. coli SSB-DNA binding, stronger effect = higher value, concentration not given here.
Test [5] is described as follows: compounds distorting NS3 helicase fluorescence signal – biochemical, NIH Clinical Collection, artefact control for HCV NS3 helicase inhibitor project (AID 743272).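 Note: HCV NS3 helicase with a Cy5 labelled single stranded DNA probe.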 Conditions: fluorescence interference counterscreen, HCV NS3 helicase assay; stronger effect = lower value.
The subject of test [6] is Neuropilin-2 / VEGF-C interaction (human). Briefly: small molecules blocking Neuropilin-2/VEGF-C interaction – biochemical, microplate binding format, z-score (AID 743281). Conditions: microplate NRP2/VEGF-C binding assay; stronger effect = lower value.
The nature of test [7]: Wnt pathway potentiators raising nuclear beta-catenin – imaging, WNT3A-conditioned medium, mouse C2C12, NPC library, primary screen (AID 1117326; in the data active = nuclear beta-catenin stimulation mostly above about 4.2%, no sharp cut-off; inactive = mostly below about 10%). Conditions: stronger effect = higher value.

The structures appear in SMILES notation. Several values for one entry are separate records, joined by “and”; a condition that tells them apart may be missing. Identical values can stand only once. Activity calls are given as the source filed them. Unless noted, the rule behind the calls is not given here. Starred links: 1 amine or outer side, 2 acyl side, 3 side chain; linkers in the order of their positions; H or OH if unused. Positions of bridges follow the written chain, without caps; N, C: chain ends. Non-standard residues stand in square brackets, D forms with d. Residues, ends and D or L forms follow the SMILES beside them. Chains are numbered I, II in the order given. Actinocin(9to1) = Cc1c2oc3c(C)ccc(C(=O)[*:1])c3nc-2c(C(=O)[*:2])c(N)c1=O; NMeV = CN[C@H](C(=O)O)C(C)C; Sar = CNCC(=O)O

`CC[N+](C)(CC)CCOC(=O)C(O)(c1ccccc1)C1CCCCC1` (stereo unspecified): the parasite load remaining in test [1] was 65.2% (inactive). Besides, in test [1], the viability turned out to be 67.2%. The fluorescence ratio in test [2] was 0.93 (inactive); in test [5] it was 0.89 (inactive). Further, the inhibition in test [3] was -3.71% (inactive); in test [4], -1.18% (inactive). The z-score in test [6] was -0.249 (inactive). In addition, the nuclear beta-catenin stimulation in test [7] (at 10 µM) is -1% (inactive); in test [7] (stimulation, at 2 µM), 3.2%.
Take `CCN1CCN(c2cc3c(cc2F)c(=O)c(C(=O)O)cn3C2CC2)CC1`: in test [1], the parasite load remaining is 29.1% (inactive) and 34.1% (inactive) and 1.73% (inactive). Further, the viability in test [1] is 97.4% and 66.5% and 68.5%. Besides, the fluorescence ratio is 1 (inactive) in test [2] and 0.97 (inactive) in test [5]. In addition, the inhibition in test [3] is 0.66% (inactive); in test [4], 0.39% (inactive). Further, the z-score in test [6] is -0.441 (inactive). The nuclear beta-catenin stimulation was 0.9% (inactive) in test [7] (at 10 µM) and 0.3% in test [7] (stimulation, at 2 µM).
Regarding `CC(c1cc2ccccc2s1)N(O)C(N)=O` (stereo unspecified), in test [1], the parasite load remaining was 58.4% (inactive) and 101% (inactive) and 41.5% (inactive). For the same compound, the viability in test [1] is 101% and 79.1% and 102%. Further, the fluorescence ratio in test [2] is 1.02 (inactive); in test [5], 1.01 (inactive). The figures for the inhibition in test [3] and in test [4] were 2.77% (inactive) and -0.87% (inactive), respectively. The z-score in test [6] was -0.124 (inactive). Also, the nuclear beta-catenin stimulation in test [7] (at 10 µM) is 0.1% (inactive); in test [7] (stimulation, at 2 µM), 0.8%.
Take `CC(C)(C)C(O)/C=C/c1ccc2c(c1)OCO2` (stereo unspecified): in test [1], the parasite load remaining is 76% (inactive). For the same compound, in test [1], the viability worked out at 68%. For the same compound, the fluorescence ratio in test [2] was 0.94 (inactive); in test [5], 0.88 (inactive). For the same compound, the inhibition in test [3] is -4.59% (inactive); in test [4] it was -2.76% (inactive). Moreover, the z-score in test [6] was -0.389 (inactive). Besides, the nuclear beta-catenin stimulation in test [7] (at 10 µM) was 0% (inactive); in test [7] (stimulation, at 2 µM) it was 1.5%.
`O=C(c1ccc(F)cc1)C1CCN(CCn2c(=S)[nH]c3ccccc3c2=O)CC1`: the parasite load remaining in test [1] was 28.9% (inactive). Besides, in test [1], the viability amounted to 66.9%. Also, the fluorescence ratio in test [2] was 1.05 (inactive); in test [5] it was 1.06 (inactive). In addition, the inhibition in test [3] was 10.7% (inactive); in test [4], 26.1% (inactive). The z-score in test [6] is 0.126 (inactive). Further, the nuclear beta-catenin stimulation in test [7] (at 10 µM) was 2.2% (inactive); in test [7] (stimulation, at 2 µM) it was -0.2%.
As for `Cc1ccnc2c1NC(=O)c1cccnc1N2C1CC1`, in test [1], the parasite load remaining is 79.8% (inactive). In addition, in test [1], the viability was 69.1%. In addition, the fluorescence ratio in test [2] was 1.05 (inactive); in test [5], 1 (inactive). The values for the inhibition in test [3] and in test [4] were 1.98% (inactive) and -5.49% (inactive), respectively. For the same compound, the z-score in test [6] was -1.18 (inactive). For the same compound, the nuclear beta-catenin stimulation was 0% (inactive) in test [7] (at 10 µM) and 1.8% in test [7] (stimulation, at 2 µM).
As to `Cc1ccsc1C(=CCCN1CCC[C@@H](C(=O)O)C1)c1sccc1C`, the parasite load remaining in test [1] is 111% (inactive). Further, in test [1], the viability was found to be 71.9%. Further, the fluorescence ratio was 0.99 (inactive) in test [2] and 0.96 (inactive) in test [5]. In addition, the inhibition in test [3] was -2.77% (inactive); in test [4] it was 3.75% (inactive). Moreover, the z-score in test [6] is 1.77 (inactive). Moreover, the nuclear beta-catenin stimulation in test [7] (at 10 µM) is 1.8% (inactive); in test [7] (stimulation, at 2 µM), 0.9%.
In the case of `Cc1c2oc3c(C)ccc(C(=O)N[C@@H]4C(=O)N[C@H](C(C)C)C(=O)N5CCC[C@H]5C(=O)N(C)CC(=O)N(C)[C@@H](C(C)C)C(=O)O[C@@H]4C)c3nc-2c(C(=O)N[C@@H]2C(=O)N[C@H](C(C)C)C(=O)N3CCC[C@H]3C(=O)N(C)CC(=O)N(C)[C@@H](C(C)C)C(=O)O[C@@H]2C)c(N)c1=O` (I: T[dV]P[Sar][NMeV] / II: T[dV]P[Sar][NMeV]; ester I:1-I:C, II:1-II:C; linker I:N-II:N via Actinocin(9to1)), the parasite load remaining in test [1] was -0.02% (inactive). Besides, the viability in test [1] was found to be 31.5%. In addition, the fluorescence ratio was 0.91 (inactive) in test [2] and 0.93 (inactive) in test [5]. Further, the values for the inhibition in test [3] and in test [4] were 1.53% (inactive) and 2.76% (inactive), respectively. Also, the z-score in test [6] was -4.03 (active). For the same compound, the nuclear beta-catenin stimulation in test [7] (at 10 µM) is 92.5% (active); in test [7] (stimulation, at 2 µM), 109%.
As to `CC1CCN(CCCC(=O)c2ccc(F)cc2)CC1`, the parasite load remaining in test [1] is 55.3% (inactive). Also, the viability in test [1] was 68.6%. In addition, the fluorescence ratio in test [2] was 1 (inactive); in test [5] it was 0.99 (inactive). The values for the inhibition in test [3] and in test [4] were -3.71% (inactive) and 1.97% (inactive), respectively. Besides, in test [6], the z-score is 1.36 (inactive). Also, the nuclear beta-catenin stimulation was 1.8% (inactive) in test [7] (at 10 µM) and 0.7% in test [7] (stimulation, at 2 µM).
`CNS(=O)(=O)Cc1ccc2[nH]cc(CCN(C)C)c2c1`: the parasite load remaining in test [1] is 108% (inactive) and 29.1% (inactive). For the same compound, in test [1], the viability was 93.1% and 65.5%. In addition, the fluorescence ratio in test [2] is 1.05 (inactive); in test [5], 1.03 (inactive). Also, the inhibition is 5.94% (inactive) in test [3] and 6.06% (inactive) in test [4]. Further, in test [6], the z-score is 0.0332 (inactive). Moreover, the nuclear beta-catenin stimulation in test [7] (at 10 µM) is 0.9% (inactive); in test [7] (stimulation, at 2 µM), 0.4%.
Regarding `CCOC(=O)OC(C)OC1=C(C(=O)Nc2ccccn2)N(C)S(=O)(=O)c2ccccc21` (stereo unspecified), in test [1], the parasite load remaining is 75.6% (inactive) and 16.2% (inactive). Besides, in test [1], the viability was 78.8% and 73%. In addition, the fluorescence ratio in test [2] was 0.97 (inactive); in test [5] it was 0.96 (inactive). The inhibition in test [3] is -2.84% (inactive); in test [4] it was -0.39% (inactive). In addition, in test [6], the z-score was -0.884 (inactive). Also, the nuclear beta-catenin stimulation in test [7] (at 10 µM) was 0.7% (inactive); in test [7] (stimulation, at 2 µM), -0.8%.
With `O=C1CCc2ccc(OCCCCN3CCN(c4cccc(Cl)c4Cl)CC3)cc2N1`, the parasite load remaining in test [1] is 37.5% (inactive) and 20.9% (inactive) and 45.9% (inactive). The viability in test [1] is 98.8% and 60.3% and 100%. The fluorescence ratio was 1 (inactive) in test [2] and 1.02 (inactive) in test [5]. The inhibition is 1.98% (inactive) in test [3] and 4.52% (inactive) in test [4]. The z-score in test [6] is 1.76 (inactive). Besides, the nuclear beta-catenin stimulation in test [7] (at 10 µM) is 2.8% (inactive); in test [7] (stimulation, at 2 µM), 0.4%.
Turning to `Cc1[nH]cnc1CN1CCc2c(c3ccccc3n2C)C1=O`, the parasite load remaining in test [1] is 109% (inactive). Also, the viability in test [1] worked out at 87.6%. Besides, the fluorescence ratio was 0.99 (inactive) in test [2] and 0.96 (inactive) in test [5]. The values for the inhibition in test [3] and in test [4] were -8.32% (inactive) and -4.72% (inactive), respectively. In test [6], the z-score is 0.471 (inactive). Besides, the nuclear beta-catenin stimulation in test [7] (at 10 µM) was 1.1% (inactive); in test [7] (stimulation, at 2 µM) it was 1.4%.
Consider `CNCCCCOc1ccccc1Cc1ccccc1`, for which, in test [1], the parasite load remaining is 22.1% (inactive). For the same compound, the viability in test [1] is 54.6%. The fluorescence ratio in test [2] was 1 (inactive); in test [5], 0.96 (inactive). Also, the inhibition in test [3] was -4.36% (inactive); in test [4] it was -0.87% (inactive). The z-score in test [6] is -0.524 (inactive). The nuclear beta-catenin stimulation in test [7] (at 10 µM) was 1.7% (inactive); in test [7] (stimulation, at 2 µM), 1.6%.

The values above are taken from PubChem BioAssay.
